Laboratory results reported in the supplement of paper PMC11732987, “Enantioselective OTUD7B fragment discovery through chemoproteomics screening and high-throughput optimisation” (Communications Chemistry, 2025).

Tests used:
Assay in all cases: log2 ratio of Biotin-Ahx-Ub-VS probe labelling (fragment/DMSO); higher = less target engagement (more negative = stronger competition), active = hit call of the paper (q ≤ 0.05, log2 ratio ≤ -1)
Conditions in all cases: compound concentration: 200 uM; treatment time: 3 h
USP34 = USP34 (UniProt Q70CQ2)
Procedure, shortened: (§1)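 HEK293T lysate, 495 µg per sample in Tris/CHAPS/IGEPAL buffer with protease inhibitors, was treated in triplicate with fragment at 200 µM or vehicle for 3 h and then with Biotin-Ahx-Ub-VS at 0.5 µM final for 1 h. Labelled DUBs were NeutrAvidin-enriched, digested with LysC and trypsin, and run by diaPASEF LC-MS/MS. Spectronaut label-free quantities were global-median-normalised, and values are average log2 fragment/vehicle ratios by unpaired t-test on proteins with ≥2 unique peptides.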

USP36 = biological target: T1, USP36 (UniProt Q9P275)
T1 sequence (whole entry): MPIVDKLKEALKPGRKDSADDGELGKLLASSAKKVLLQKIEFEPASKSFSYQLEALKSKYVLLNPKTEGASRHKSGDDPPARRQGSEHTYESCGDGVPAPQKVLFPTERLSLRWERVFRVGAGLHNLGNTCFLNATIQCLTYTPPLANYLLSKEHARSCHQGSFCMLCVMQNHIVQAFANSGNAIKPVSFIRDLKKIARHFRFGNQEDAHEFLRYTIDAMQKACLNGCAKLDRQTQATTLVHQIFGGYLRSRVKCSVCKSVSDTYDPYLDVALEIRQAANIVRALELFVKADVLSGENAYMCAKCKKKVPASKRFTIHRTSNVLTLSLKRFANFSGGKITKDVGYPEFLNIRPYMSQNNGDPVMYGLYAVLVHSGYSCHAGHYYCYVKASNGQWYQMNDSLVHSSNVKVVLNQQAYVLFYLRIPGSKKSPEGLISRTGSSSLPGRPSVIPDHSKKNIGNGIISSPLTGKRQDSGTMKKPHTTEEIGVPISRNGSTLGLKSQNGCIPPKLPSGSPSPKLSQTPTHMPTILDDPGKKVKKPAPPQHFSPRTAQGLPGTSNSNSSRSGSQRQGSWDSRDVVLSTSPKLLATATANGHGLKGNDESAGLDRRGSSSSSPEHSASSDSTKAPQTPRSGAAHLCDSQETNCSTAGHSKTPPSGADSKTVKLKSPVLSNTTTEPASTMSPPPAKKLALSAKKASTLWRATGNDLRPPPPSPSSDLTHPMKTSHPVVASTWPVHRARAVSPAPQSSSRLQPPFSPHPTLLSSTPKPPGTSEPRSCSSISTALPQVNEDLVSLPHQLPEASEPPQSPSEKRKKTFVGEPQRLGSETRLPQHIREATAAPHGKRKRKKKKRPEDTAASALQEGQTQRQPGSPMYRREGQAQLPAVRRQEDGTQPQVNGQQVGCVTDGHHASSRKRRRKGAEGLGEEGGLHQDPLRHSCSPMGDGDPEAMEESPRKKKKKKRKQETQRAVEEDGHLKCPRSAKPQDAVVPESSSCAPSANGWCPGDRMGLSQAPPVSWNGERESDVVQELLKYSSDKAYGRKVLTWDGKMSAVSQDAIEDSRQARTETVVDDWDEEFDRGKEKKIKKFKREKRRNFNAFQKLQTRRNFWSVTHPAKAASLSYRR
Procedure, shortened: as §1

USP38 = biological target: T2, USP38 (UniProt Q8NB14)
T2 sequence (whole entry): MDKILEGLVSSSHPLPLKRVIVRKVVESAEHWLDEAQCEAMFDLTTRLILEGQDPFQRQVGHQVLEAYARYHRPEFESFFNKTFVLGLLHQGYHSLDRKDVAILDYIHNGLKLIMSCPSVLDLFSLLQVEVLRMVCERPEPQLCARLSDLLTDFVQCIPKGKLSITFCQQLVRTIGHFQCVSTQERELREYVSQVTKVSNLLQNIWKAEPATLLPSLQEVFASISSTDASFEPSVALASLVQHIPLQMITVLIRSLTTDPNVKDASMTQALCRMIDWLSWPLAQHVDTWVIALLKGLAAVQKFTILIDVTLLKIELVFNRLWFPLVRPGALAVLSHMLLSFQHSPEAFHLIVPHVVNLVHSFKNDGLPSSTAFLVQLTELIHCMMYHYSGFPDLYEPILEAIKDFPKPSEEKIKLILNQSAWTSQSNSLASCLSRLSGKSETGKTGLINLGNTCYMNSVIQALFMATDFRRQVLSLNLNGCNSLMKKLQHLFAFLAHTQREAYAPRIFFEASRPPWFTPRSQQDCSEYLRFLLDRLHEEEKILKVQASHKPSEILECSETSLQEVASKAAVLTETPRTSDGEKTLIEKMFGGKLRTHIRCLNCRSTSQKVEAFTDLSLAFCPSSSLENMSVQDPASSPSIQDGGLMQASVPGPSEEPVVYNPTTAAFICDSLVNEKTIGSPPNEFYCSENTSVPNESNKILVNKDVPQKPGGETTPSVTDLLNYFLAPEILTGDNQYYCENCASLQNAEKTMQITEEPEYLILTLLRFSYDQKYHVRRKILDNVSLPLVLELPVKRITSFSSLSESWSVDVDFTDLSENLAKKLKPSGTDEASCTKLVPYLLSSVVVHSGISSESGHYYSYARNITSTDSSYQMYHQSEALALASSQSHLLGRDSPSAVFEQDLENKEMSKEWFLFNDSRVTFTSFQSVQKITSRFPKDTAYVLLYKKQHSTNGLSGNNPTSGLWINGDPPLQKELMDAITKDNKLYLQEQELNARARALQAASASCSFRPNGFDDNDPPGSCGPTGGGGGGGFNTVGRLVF
Procedure, shortened: as §1

USP39 = biological target: T3, USP39 (UniProt Q53GS9)
T3 sequence (whole entry): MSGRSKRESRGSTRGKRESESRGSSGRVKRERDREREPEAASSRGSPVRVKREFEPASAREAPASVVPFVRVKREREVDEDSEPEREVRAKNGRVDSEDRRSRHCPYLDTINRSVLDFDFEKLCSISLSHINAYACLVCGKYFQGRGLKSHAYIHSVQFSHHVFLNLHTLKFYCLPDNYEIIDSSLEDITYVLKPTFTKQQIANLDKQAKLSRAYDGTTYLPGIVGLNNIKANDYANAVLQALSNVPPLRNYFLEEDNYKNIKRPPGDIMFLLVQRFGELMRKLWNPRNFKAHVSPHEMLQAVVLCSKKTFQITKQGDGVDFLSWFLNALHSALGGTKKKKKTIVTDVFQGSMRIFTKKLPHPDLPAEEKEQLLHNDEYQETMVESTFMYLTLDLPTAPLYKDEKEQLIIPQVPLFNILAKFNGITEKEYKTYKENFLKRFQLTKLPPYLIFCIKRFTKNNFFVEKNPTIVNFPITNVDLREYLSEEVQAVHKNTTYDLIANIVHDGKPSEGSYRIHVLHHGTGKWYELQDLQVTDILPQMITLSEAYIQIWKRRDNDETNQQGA
Procedure, shortened: as §1

USP4 = biological target: T4, USP4 (UniProt Q13107)
T4 sequence (whole entry): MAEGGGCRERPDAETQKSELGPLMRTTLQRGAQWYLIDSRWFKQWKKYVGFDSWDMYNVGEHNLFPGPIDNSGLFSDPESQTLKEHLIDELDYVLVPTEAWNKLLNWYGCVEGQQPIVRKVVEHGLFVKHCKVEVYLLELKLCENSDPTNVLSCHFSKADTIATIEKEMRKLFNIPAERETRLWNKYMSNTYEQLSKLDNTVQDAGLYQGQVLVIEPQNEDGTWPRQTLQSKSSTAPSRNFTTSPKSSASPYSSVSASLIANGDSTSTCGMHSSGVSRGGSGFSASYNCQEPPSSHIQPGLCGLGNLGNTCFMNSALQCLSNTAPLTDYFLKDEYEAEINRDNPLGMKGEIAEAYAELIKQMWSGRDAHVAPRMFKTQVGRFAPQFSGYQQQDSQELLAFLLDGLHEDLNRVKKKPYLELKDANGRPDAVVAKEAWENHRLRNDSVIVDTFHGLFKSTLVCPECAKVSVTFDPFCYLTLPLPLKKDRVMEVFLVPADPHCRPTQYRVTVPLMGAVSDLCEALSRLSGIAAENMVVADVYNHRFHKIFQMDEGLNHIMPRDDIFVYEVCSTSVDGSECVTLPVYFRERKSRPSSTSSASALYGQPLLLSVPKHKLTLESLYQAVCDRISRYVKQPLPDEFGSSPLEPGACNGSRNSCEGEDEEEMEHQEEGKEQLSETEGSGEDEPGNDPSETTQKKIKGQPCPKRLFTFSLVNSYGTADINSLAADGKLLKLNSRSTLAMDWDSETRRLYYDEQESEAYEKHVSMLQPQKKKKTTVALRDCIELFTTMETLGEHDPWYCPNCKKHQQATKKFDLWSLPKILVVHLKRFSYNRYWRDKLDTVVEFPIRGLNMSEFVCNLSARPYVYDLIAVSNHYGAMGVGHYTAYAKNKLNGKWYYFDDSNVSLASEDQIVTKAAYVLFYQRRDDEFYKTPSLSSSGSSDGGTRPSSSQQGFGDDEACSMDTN
Procedure, shortened: as §1

Measured: log2 ratio of Biotin-Ahx-Ub-VS probe labelling

Chain of USP34 (Q70CQ2 whole entry, the tested form may be a part): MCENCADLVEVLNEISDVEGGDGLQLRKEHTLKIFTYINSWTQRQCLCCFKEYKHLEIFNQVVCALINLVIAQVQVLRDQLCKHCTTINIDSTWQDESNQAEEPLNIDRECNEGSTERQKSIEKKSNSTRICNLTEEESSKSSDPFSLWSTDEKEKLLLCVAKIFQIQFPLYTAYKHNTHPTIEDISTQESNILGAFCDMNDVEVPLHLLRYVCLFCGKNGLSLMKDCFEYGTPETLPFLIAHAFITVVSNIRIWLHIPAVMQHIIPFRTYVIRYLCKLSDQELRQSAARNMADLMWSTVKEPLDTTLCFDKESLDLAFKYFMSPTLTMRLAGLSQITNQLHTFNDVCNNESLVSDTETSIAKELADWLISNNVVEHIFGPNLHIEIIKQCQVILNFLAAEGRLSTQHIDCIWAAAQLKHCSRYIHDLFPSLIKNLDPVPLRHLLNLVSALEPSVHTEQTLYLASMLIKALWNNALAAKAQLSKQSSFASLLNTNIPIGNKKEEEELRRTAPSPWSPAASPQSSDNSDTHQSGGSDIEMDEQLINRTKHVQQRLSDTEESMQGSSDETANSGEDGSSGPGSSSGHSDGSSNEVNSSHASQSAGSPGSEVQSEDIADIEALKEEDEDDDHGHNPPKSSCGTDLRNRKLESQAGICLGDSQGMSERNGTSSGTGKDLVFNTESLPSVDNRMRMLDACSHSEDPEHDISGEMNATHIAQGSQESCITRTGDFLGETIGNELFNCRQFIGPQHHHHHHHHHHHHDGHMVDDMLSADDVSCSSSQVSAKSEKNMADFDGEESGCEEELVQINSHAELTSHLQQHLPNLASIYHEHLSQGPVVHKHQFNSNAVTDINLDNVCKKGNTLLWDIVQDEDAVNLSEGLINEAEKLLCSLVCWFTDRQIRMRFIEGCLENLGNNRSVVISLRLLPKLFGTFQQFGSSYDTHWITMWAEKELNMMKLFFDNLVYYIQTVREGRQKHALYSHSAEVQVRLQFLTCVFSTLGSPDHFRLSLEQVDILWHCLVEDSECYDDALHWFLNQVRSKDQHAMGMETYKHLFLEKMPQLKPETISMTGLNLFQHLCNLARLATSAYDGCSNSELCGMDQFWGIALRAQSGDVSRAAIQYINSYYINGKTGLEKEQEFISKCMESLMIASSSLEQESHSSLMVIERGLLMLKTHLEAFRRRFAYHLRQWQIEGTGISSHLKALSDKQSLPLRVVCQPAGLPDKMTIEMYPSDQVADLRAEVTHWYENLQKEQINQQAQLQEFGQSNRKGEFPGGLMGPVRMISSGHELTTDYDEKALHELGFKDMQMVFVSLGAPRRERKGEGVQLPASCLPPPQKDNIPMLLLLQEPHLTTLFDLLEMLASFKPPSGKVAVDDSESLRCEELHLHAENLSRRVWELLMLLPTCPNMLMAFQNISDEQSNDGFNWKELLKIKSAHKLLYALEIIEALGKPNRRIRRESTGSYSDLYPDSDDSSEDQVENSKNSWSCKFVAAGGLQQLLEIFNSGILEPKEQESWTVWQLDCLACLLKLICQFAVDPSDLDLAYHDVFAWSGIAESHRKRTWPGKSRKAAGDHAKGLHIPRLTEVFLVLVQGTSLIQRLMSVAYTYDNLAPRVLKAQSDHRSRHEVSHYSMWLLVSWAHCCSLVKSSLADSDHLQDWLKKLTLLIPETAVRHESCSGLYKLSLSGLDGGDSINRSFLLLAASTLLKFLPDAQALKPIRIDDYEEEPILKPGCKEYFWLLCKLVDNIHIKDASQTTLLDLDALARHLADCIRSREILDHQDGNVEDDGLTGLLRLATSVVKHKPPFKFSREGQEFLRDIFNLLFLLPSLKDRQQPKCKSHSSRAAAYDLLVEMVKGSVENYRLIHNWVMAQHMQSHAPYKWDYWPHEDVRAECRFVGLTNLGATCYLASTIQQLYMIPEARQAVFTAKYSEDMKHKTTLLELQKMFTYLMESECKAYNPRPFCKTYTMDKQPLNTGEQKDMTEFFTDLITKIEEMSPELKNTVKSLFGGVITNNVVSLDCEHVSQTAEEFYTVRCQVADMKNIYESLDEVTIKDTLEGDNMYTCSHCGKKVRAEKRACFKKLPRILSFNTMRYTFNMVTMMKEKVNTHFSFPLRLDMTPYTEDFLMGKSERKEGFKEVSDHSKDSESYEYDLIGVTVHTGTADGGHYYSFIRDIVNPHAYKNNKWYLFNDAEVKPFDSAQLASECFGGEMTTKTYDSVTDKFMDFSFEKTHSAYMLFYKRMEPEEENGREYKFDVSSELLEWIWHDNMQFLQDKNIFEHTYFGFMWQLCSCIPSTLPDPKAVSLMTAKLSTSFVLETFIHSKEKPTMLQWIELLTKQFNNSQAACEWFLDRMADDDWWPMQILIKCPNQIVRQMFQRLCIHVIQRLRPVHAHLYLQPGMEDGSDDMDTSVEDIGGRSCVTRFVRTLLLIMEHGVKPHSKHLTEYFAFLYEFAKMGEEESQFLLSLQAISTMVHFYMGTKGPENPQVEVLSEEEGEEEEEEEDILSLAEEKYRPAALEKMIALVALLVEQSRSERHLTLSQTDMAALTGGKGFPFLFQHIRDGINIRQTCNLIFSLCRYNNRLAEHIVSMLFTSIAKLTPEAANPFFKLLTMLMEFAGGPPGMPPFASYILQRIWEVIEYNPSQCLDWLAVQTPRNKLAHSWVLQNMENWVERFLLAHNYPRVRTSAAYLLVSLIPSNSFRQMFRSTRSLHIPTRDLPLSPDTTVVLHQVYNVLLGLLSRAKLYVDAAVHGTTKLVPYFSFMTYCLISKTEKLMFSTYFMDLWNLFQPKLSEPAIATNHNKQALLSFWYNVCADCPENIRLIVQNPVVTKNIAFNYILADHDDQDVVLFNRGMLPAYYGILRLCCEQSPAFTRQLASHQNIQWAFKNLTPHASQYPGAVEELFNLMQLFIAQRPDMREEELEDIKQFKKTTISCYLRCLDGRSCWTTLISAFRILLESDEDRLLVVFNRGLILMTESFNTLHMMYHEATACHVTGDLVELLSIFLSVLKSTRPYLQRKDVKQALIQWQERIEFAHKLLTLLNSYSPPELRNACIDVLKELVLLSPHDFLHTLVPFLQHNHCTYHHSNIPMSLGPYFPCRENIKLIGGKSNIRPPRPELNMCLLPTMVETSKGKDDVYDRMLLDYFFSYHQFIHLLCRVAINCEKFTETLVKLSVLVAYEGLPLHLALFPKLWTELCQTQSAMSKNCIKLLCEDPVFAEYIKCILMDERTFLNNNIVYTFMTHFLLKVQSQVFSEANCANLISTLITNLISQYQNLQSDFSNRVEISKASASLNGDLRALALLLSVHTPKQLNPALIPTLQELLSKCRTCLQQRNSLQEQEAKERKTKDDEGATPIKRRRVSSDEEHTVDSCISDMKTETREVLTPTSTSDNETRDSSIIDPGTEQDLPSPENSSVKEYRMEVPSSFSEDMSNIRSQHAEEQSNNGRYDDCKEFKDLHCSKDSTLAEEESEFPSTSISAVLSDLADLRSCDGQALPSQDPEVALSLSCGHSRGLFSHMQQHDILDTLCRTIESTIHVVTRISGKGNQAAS

O=C(CCl)N1CCOC(c2cccc(F)c2)C1 (stereo not given)
inactive: USP34 -0.575 | USP36 -0.337 | USP38 -0.131 | USP39 -0.0268 | USP4 -0.344
